Assay outcomes deposited in PubChem BioAssay by National Center for Advancing Translational Sciences (NCATS).
CtBP-E1A inh – blocks the CtBP interaction with E1A; AlphaScreen GST-E1A/His-CtBP binding, 1536-well; active compounds read low; activity change, % (no concentration beside the values); hit rate 0.49% among 340,000; AID 651724
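GST-E1A and His-tagged CtBP (125 nM each as 5X stock) were preincubated with pin-transferred compound for 2 h at 37 °C in the dark, then glutathione donor and nickel acceptor beads were added for 1 h before AlphaScreen reading.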
Menin MLL FP FL – displaces fluorescein MLL peptide from human menin; Fluorescence polarization, fluorescein-MLL peptide displacement from menin; FP activity change, % at 61.4 µM; 290,000 tested, under 10 active; AID 1766; active = well fitted curve in the direction sought with a large enough effect in the polarisation, not every such curve was filed as active; inconclusive = small, poorly fitted or top-dose-only effect, or effect the other way, or a change in a side signal; inactive = no such curve, though single readings can be large or run the other way; the % refers to the polarisation
Menin MLL FP TR – menin-MLL binding inhibition, Texas Red mutant peptide. Menin + Texas Red MLL mutant peptide, fluorescence polarization. Potency, µM (highest dose often 61.6 µM), actives largely listed as inhibitors. hit rate 0.23% among 270,000; active = well fitted inhibition curve with a large enough effect in the polarisation, with a control signal flat, not every such curve was filed as active; inconclusive = small, poorly fitted or top-dose-only effect, or effect the other way, or a change in a side signal; inactive = no such curve, though single readings can be large or run the other way; the % refers to the polarisation
GLS inhibitor – inhibitors of human glutaminase (GLS); O94925; GLS enzymatic activity, qHTS titration; Potency, µM (titrated, usually from 45.5 µM), actives largely listed as inhibitors; hit rate 0.21% among 410,000; AID 624170; active = well fitted inhibition curve with a large enough effect; inconclusive = small, poorly fitted or top-dose-only effect, or another doubt; inactive = no such curve, though single readings can be large or run the other way
Target sequence (O94925 whole entry, looked up): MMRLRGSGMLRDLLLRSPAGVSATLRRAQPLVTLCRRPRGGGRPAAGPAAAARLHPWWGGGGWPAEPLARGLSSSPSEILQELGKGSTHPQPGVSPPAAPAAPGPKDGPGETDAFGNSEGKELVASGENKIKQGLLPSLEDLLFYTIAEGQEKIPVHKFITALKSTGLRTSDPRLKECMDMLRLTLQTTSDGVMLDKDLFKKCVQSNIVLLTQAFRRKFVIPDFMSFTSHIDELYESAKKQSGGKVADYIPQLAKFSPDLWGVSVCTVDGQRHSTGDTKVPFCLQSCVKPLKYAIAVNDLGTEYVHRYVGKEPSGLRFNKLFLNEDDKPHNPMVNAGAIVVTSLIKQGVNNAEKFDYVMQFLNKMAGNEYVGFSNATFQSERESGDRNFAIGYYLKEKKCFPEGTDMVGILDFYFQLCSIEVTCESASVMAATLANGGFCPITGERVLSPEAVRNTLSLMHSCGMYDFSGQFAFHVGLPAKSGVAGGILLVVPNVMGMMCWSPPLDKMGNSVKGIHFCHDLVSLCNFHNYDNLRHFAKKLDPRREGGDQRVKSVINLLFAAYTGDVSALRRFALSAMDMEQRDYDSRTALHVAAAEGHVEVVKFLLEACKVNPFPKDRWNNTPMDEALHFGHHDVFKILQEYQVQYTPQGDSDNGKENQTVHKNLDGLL
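Compounds were pin-transferred onto hKGA, after which L-glutamine (1 mM solution) and a detection mix of glutamate oxidase, HRP and Amplex Red were added. Initial and 30 min RT fluorescence reads were collected.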
CXXC DNA block – inhibitors of human MLL CXXC domain-DNA interaction; Q03164; MLL-CXXC / FITC-HOXA9 DNA fluorescence polarization; Potency, µM (top dose mostly 115 µM), usual class: inhibitors; hit rate 0.037% among 290,000; active = well fitted inhibition curve with a large enough effect in the polarisation, with a control signal flat, not every such curve was filed as active; inconclusive = small, poorly fitted or top-dose-only effect, or effect the other way, or a change in a side signal; inactive = no such curve, though single readings can be large or run the other way; the % refers to the polarisation
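Fluorescence polarization: 7 uM MLL-CXXC (stock) preincubated 5 min with compounds, then 50 nM fluorescein-HOX-A9 DNA (stock) added; 30 min ambient. Buffer 50 mM Tris-HCl pH 7.5, 50 mM NaCl, 1 mM DTT, 0.05% BSA.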
Six1-Eya2 inh – inhibitors of human Six1/Eya2 interaction | AlphaScreen GST-Six1/His-Eya2 binding, biochemical; active compounds read low | activity change, % (no concentration beside the values) | hit rate 0.56% among 360,000
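AlphaScreen with GST-Six1 and His-Eya2 (5X mix: 250 nM and 500 nM), glutathione donor and nickel acceptor beads; buffer 50 mM Tris pH 8.0, 300 mM NaCl, 1 mM TCEP; 1 h at 37 C in the dark.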
A number is an active result; n = inactive; u = inconclusive; x = no result given; [ ] = another dose, or the depositor's remark. Only some compounds are listed: those with a hit (about 0.83% of all), similar ones and a draw of the others. Cut-off read from the data, not from the text of the source, unless noted: active = activity change below about -65%; inconclusive = mostly about -30% to -63%; inactive = weaker than that.

SMILES	CtBP-E1A inh	Menin MLL FP FL	Menin MLL FP TR	GLS inhibitor	CXXC DNA block	Six1-Eya2 inh
O=c1[nH]cnc2nc(-c3ccccc3)c(-c3ccccc3)nc12	n	n	n	n	n	n
COc1c(C)c2c(c(O)c1CC=C(C)CCC(=O)OCCN1CCOCC1)C(=O)OC2	x	n	n	n	n	x
CC(=O)N(C1=C(Cl)C(=O)c2ccccc2C1=O)C1CCCCC1	n	n	x	6.3µM	n	n
CCn1c(C)nc2cc(C(=O)N/N=C/c3cccc(OC)c3O)ccc21	-92.8	n	u	n	n	-79.9
CC1COc2ccccc2N1S(=O)(=O)c1ccc(Cl)cc1 (centres undefined)	-66	n	n	n	n	n
O=C(N/N=C/C(Br)=C\c1ccccc1)c1n[nH]c2c1CCC2	-87	n	n	n	n	n
Cc1ccc(C)c(NC(=S)N(CCN(C)C)C(C)c2ccccn2)c1 (centres undefined)	-65.3	n	n	n	n	-70.3
COc1cccc(/C=N/n2c(N)c(S(=O)(=O)c3cccs3)c3nc4ccccc4nc32)c1	n	n	u	x	n	n
Cc1ccn2c(Nc3ccc4c(c3)OCO4)c(-c3ccccn3)nc2c1	-81	u	35µM	11µM	u	-88
COc1ccc(-c2csc(C3=C(O)CN(C(C)C)C3=N)n2)cc1OC	-77	n	u	n	n	u
CCOc1ccccc1NC(=O)C(c1ccccc1)N1Cc2ccccc2C1=O (centres undefined)	x	x	x	n	x	x
COCCNC(=O)C(=O)NNS(=O)(=O)c1ccc(Cl)cc1	n	n	n	n	n	n
O=C1C(NS(=O)(=O)c2cccs2)=C(N2CCOCC2)C(=O)c2ccccc21	n	n	x	n	n	n
Nc1c(NC/C=C\COc2cc(CN3CCCCC3)ccn2)c(=O)c1=O	x	x	x	n	x	x
O=C(NC(=S)NNC(=O)c1ccccc1O)c1ccc(F)cc1	-94	n	n	n	u	-91
Cc1ccc(C)c(Cn2nnc(C(=O)NCc3ccc(Cl)cc3Cl)c2N)c1	x	x	x	n	x	x
CCN(CC)c1ccc(NC(=O)Nc2ccccc2)cc1	u	n	u	12.6µM	n	n
COc1ccc(-c2coc3c(C)c4oc(=O)c(CCC(=O)O)c(C)c4cc23)cc1	-72	n	n	u	n	-77
O=C(CCl)NNC(=O)c1c(O)c2ccccc2[nH]c1=O	n	n	x	n	n	n
CCCSc1ncc(Cl)c(C(=O)Nc2c(C(=O)Nc3ccc(OC)cc3)oc3ccccc23)n1	x	x	x	n	x	x
O=C(/C=C\c1ccccc1)NCC(=O)N/N=C/c1ccc(O)cc1O	-97	n	n	n	n	-75
COc1ccc(C(=O)Nn2c(SCC(=O)N3CCC(C)CC3)nc3ccccc3c2=O)cc1	-71	n	n	n	n	u
COc1ccc(C(=O)Nn2c(SCC(=O)NC3CCCCC3)nc3ccccc3c2=O)cc1	n	n	n	n	n	n
Cc1n[nH]c(=S)n(/N=C/c2cccs2)c1=O	-72	n	x	n	n	u
O=S(=O)(Nc1cccc(-c2cn3ccsc3n2)c1)c1ccc(F)cc1	n	n	n	n	n	n
SMILES	CtBP-E1A inh	Menin MLL FP FL	Menin MLL FP TR	GLS inhibitor	CXXC DNA block	Six1-Eya2 inh
COc1cccc(/C=N/NC(=O)c2nc(-c3ccccc3)cc(-c3ccccc3)n2)c1O	n	n	n	n	n	n
NC(=O)Cc1ccc(Nc2nnc(-c3ccc(O)cc3)c3ccccc23)cc1	n	n	n	11µM	n	n
CN(C)c1ccc(NC(=S)c2ccccn2)cc1	-73.9	n	u	n	n	-88.4
COC(=O)[C@H](C)NC(=O)[C@@H](C)CO	x	n[11.7 µM]	n[11.7 µM]	x	x	x
CCOc1ccc(C(=O)Nc2cccc3cccnc23)cc1	n	n	n	n	n	n
O=C(CNC(=O)C1COc2ccccc2O1)N/N=C/c1ccc(O)cc1O (centres undefined)	-88	n	n	n	n	-88
O=C(CCCN1CCN(c2ccc(F)cc2)CC1)NC1c2ccccc2CSc2ccccc21 (centres undefined)	x	x	x	n	x	x
CCC(=O)NCCC1CCc2ccc3c(c21)CCO3 (centres undefined)	x	n	n	n	n	x
O=C(N/N=C/c1c(Cl)nc2ccccn2c1=O)c1cccnc1	n	n	x	n	n	-69
Cc1ccc(NC(=S)N2CCCC(c3nc4ccccc4[nH]3)C2)cc1 (centres undefined)	x	n	n	n	n	n
CCOC(=O)C1=C(c2ccccc2)N=c2s/c(=C\c3ccc(O)cc3)c(=O)n2C1c1cccs1 (centres undefined)	n	u	35µM	n	u	n
